Assay results published in PubChem BioAssay.

What was measured:
[1] = system: Botulinum neurotoxin type F light chain protease (Clostridium botulinum); experiment: Clostridium botulinum type F light chain protease inhibitors, microsphere substrate cleavage, validation (AID 588459); conditions: multiplex microsphere protease substrate cleavage assay, flow cytometry; at 10 µM; hits give high values
[2] = molecular target: Botulinum neurotoxin type A (Clostridium botulinum) (UniProt P0DPI0); experiment: BoNT/A light chain protease inhibitors, biochemical, multiplex microsphere flow cytometry, validation set (AID 588460); conditions: at 10 µM, hits give high values
[3] = molecular target: Lethal factor (Bacillus anthracis) (UniProt P15917); experiment: Bacillus anthracis lethal factor inhibition, microsphere flow cytometry protease assay, validation at 10 µM (AID 588461); conditions: multiplex microsphere protease cleavage assay, hits give high values

Measured: inhibition

Lethal factor (Bacillus anthracis), sequence (P15917 whole entry, looked up): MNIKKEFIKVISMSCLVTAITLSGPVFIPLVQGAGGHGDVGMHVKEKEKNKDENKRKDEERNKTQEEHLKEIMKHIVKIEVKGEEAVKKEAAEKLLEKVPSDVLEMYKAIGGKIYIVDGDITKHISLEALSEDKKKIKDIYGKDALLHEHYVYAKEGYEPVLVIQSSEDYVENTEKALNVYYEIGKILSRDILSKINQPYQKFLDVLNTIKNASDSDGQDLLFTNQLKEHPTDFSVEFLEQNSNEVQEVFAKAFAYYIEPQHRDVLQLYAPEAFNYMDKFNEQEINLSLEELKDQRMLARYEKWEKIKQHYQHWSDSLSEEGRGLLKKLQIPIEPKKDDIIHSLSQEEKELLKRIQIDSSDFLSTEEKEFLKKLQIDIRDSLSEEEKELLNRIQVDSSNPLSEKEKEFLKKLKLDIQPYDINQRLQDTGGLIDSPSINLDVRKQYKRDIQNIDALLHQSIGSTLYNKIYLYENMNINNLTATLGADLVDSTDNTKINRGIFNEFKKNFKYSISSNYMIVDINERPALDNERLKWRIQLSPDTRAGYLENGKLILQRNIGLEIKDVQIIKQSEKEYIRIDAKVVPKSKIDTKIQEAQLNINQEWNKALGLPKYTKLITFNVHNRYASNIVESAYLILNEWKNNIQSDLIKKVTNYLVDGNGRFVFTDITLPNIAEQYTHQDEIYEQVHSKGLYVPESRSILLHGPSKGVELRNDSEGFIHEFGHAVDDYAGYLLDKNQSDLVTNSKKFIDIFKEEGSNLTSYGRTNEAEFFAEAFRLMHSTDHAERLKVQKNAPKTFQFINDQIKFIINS
Botulinum neurotoxin type A (Clostridium botulinum), sequence (P0DPI0 whole entry, looked up): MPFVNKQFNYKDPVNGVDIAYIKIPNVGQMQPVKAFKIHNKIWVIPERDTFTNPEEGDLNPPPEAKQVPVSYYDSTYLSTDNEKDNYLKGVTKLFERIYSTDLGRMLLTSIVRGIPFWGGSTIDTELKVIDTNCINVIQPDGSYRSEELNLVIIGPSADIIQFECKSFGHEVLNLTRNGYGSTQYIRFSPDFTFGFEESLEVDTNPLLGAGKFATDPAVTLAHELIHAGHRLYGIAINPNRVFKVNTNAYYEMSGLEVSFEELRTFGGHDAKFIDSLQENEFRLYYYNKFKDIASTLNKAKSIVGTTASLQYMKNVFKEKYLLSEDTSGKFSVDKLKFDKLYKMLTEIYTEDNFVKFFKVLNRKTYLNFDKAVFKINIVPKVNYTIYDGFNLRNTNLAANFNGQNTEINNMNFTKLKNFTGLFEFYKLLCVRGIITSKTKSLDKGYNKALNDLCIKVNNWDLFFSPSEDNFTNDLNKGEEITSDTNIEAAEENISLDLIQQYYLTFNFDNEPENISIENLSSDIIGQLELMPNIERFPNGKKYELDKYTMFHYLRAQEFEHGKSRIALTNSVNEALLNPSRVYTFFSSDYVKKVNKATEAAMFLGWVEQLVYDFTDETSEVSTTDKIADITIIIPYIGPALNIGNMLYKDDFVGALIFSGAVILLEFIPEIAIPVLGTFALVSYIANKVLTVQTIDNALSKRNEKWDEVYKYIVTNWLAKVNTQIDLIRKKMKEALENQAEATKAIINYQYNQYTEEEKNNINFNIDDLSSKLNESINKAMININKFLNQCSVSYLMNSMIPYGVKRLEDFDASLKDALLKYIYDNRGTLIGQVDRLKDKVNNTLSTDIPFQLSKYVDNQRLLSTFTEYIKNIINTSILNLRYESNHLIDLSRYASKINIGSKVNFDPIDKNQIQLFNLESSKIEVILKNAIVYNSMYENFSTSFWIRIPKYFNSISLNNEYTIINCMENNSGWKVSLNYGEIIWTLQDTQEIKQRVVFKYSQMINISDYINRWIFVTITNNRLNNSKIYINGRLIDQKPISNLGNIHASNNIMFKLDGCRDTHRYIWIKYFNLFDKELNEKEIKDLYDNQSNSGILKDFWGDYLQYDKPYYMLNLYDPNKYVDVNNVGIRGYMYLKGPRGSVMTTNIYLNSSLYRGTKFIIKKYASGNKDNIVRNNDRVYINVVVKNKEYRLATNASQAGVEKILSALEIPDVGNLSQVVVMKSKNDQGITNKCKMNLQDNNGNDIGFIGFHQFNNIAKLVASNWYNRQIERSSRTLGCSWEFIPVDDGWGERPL

COc1ccc2c(c1)c(CC(=O)O)c(C)n2C(=O)c1ccc(Cl)cc1
inactive: [1] 0.9% | [2] -1.5% | [3] -4.2%

CCc1cc2c(=O)c(-c3ccc(F)cc3)c(C)oc2cc1OCC(=O)O
inactive: [1] 3.9% | [2] 2.2% | [3] -1.1%

CC(C)N(C(=O)Cc1ccccc1[N+](=O)[O-])C(C)C
inactive: [1] -0.6% | [2] -2% | [3] -1.5%

C[C@H]([C@@H](N)C(=O)N[C@@H](C(=O)O)[C@@H]1O[C@H](n2ccc(=O)[nH]c2=O)[C@@H](O)[C@H]1O)[C@@H](O)c1ccc(O)cn1
inactive: [1] 0.3% | [2] -1% | [3] -3.6%

COCCN(CCOC)Cc1c(C)[nH]c2c(C)c(C)ccc2c1=O
inactive: [1] 3.4% | [2] -0.6% | [3] -0.3%

CN(C)CCOc1ccc(Cl)cc1C(C)(C)C
inactive: [1] -7.7% | [2] -2.2% | [3] -7.1%

CC(C)C[C@H](NC(=O)[C@@H]1Cc2ccccc2CN1C(=O)OC(C)(C)C)C(=O)NCC1CCC(C(=O)O)CC1 (some centres undefined)
inactive: [1] 3% | [2] 0.3% | [3] -3.6%

CC1COc2c(N3CCN(C)CC3)c(F)cc3c(=O)c(C(=O)O)cn1c23 (centres undefined)
inactive: [1] -0.1% | [2] -0.3% | [3] 3.1%

CC(=O)[C@@]1(O)CC[C@H]2[C@@H]3CCC4=CC(=O)CC[C@]4(C)[C@H]3CC[C@@]21C
inactive: [1] 11.2% | [2] 0.4% | [3] -5.7%

O=C1C(O)CC2c3ccccc3CC3(CCCC3)N12 (centres undefined)
inactive: [1] 2% | [2] -1.5% | [3] -6%

CCOC(=O)c1ccc2[nH]c(C)c(CCC(C)=O)c(=O)c2c1
inactive: [1] -0.7% | [2] 0.3% | [3] 6%

CC12CCC(C(=O)NNc3ccccc3)(C(=O)C1=O)C2(C)C (centres undefined)
inactive: [1] 1.1% | [2] 0.4% | [3] -3.4%

Cc1ccc(CN2CCN(Cc3cn[nH]c3C3CCCCC3)CC2CCO)cc1 (centres undefined)
inactive: [1] -1.3% | [2] -0.4% | [3] -2.1%

CCOc1ccc2nc(N/C(N)=N/S(C)(=O)=O)nc(C)c2c1
inactive: [1] 2.1% | [2] -0.1% | [3] 2.4%

Cc1cn([C@H]2C[C@H](N=[N+]=[N-])[C@@H](CO)O2)c(=O)[nH]c1=O
inactive: [1] 2.4% | [2] 0.2% | [3] -2.8%

Cc1ccc2[nH]c(=O)c(Cc3ccccc3)c(O)c2c1
inactive: [1] 0.6% | [2] -0.4% | [3] 2.6%

Cc1ccccc1OCCSc1nc2ncnc(N)c2[nH]1
inactive: [1] 0.8% | [2] -1% | [3] 0.1%

O[C@H]1COC2C1OC[C@@H]2O (some centres undefined)
inactive: [1] -2.3% | [2] -0.4% | [3] 0%

OCCC1CN(Cc2nc(-c3ccccc3)cs2)CCN1Cc1ccc(F)cc1 (centres undefined)
inactive: [1] 3.5% | [2] 0.9% | [3] 8.5%

O=C(/C=C/Sc1ccccc1)c1ccccc1
inactive: [1] -0.5% | [2] -0.8% | [3] -4.1%

CC(=O)OCC(=O)[C@@]1(O)CC[C@H]2[C@@H]3CCC4=CC(=O)CC[C@]4(C)[C@H]3[C@@H](O)C[C@@]21C
inactive: [1] -3.3% | [2] -3.5% | [3] -5.1%

CCOc1cc2c3c(c1)C(C)=CC(C)(C)N3C(=O)C2=O
inactive: [1] 1.1% | [2] -2.5% | [3] -4%

O=Cc1ccc(O)c(O)c1
inactive: [1] -2% | [2] -1.1% | [3] -1%

CN(C)CCOCCOc1ccc(Cl)cc1Br
inactive: [1] 6.4% | [2] 1% | [3] -5.5%

CCOc1ccc2ccccc2c1CNc1nnnn1C
inactive: [1] -0.1% | [2] -1.2% | [3] -1.5%

CC(C)Cn1c(=S)[nH]c2cc(C(=O)O)ccc2c1=O
inactive: [1] -4.3% | [2] -0.4% | [3] -0.6%

CC(C)CCNC(=O)[C@H](CC(C)C)NC(=O)[C@H]1O[C@@H]1C(=O)O
inactive: [1] -3.8% | [2] 1.5% | [3] -3%

O=C(CNC(=O)OCc1ccccc1)Oc1cc2oc(=O)cc(-c3ccccc3)c2cc1Cl
inactive: [1] 2.7% | [2] 0.9% | [3] 11.5%
